Laboratory results from PubChem BioAssay (NCI).
This is part of a sample that, as a whole, favours compounds with a hit. Of some 83,000 tested, about 20% had one in any assay.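 48-hour exposure, single concentration, 96-well plates; percent growth endpoint where 0 means no net growth. Active: below 10.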 Active and inactive are the calls of the source.

How the values were obtained:
Experiment in all cases: NCI-60 one-dose screen, 48 h (100 = growth as untreated, 0 = no growth, -100 = all killed)
Conditions in all cases: 10 µM unless noted
DU-145 prostate = test system: DU-145 prostate
K-562 leukemia = test system: K-562 leukemia
MALME-3M melanoma = test system: MALME-3M melanoma
MDA-MB-231 breast = test system: MDA-MB-231 breast
RXF 393 renal = test system: RXF 393 renal
SF-268 CNS = test system: SF-268 CNS
SF-295 CNS = test system: SF-295 CNS
SF-539 CNS = test system: SF-539 CNS
UACC-257 melanoma = test system: UACC-257 melanoma
M14 melanoma = test system: M14 melanoma
HCT-15 colon = test system: HCT-15 colon
HT29 colon = test system: HT29 colon
SNB-75 CNS = test system: SNB-75 CNS
SNB-19 CNS = test system: SNB-19 CNS
U251 CNS = test system: U251 CNS
PC-3 prostate = test system: PC-3 prostate
SK-MEL-5 melanoma = test system: SK-MEL-5 melanoma
UACC-62 melanoma = test system: UACC-62 melanoma
LOX IMVI melanoma = test system: LOX IMVI melanoma
SK-MEL-28 melanoma = test system: SK-MEL-28 melanoma

| SMILES | growth (DU-145 prostate) | growth (K-562 leukemia) | growth (MALME-3M melanoma) | growth (MDA-MB-231 breast) | growth (RXF 393 renal) | growth (SF-268 CNS) | growth (SF-295 CNS) | growth (SF-539 CNS) | growth (UACC-257 melanoma) | growth (M14 melanoma) | growth (HCT-15 colon) | growth (HT29 colon) | growth (SNB-75 CNS) | growth (SNB-19 CNS) | growth (U251 CNS) | growth (PC-3 prostate) | growth (SK-MEL-5 melanoma) | growth (UACC-62 melanoma) | growth (LOX IMVI melanoma) | growth (SK-MEL-28 melanoma) |
| --- | --- | --- | --- | --- | --- | --- | --- | --- | --- | --- | --- | --- | --- | --- | --- | --- | --- | --- | --- | --- |
| COc1ccc(C2C(c3nn[nH]n3)=C(N)Oc3c2ccc2ccccc32)cc1 (stereo unspecified) | 88% (inactive) | 19.2% (inactive) | 63.7% (inactive) | 31.5% (inactive) | 76.3% (inactive) | 72.1% (inactive) | 77.8% (inactive) | 73.7% (inactive) | 89.8% (inactive) | 58.4% (inactive) | 35% (inactive) | 127% (inactive) | 39.9% (inactive) | 67.3% (inactive) | 73.3% (inactive) | 65.5% (inactive) | 57.5% (inactive) | 45.9% (inactive) | 63.5% (inactive) |  |
| S=C(Cc1ccc2c(c1)CCCC2)N1CCOCC1 | 104% (inactive) | 107% (inactive) | 85.6% (inactive) | 103% (inactive) | 115% (inactive) | 101% (inactive) | 104% (inactive) | 99.6% (inactive) | 91.5% (inactive) | 99.5% (inactive) | 101% (inactive) | 87.9% (inactive) | 95.1% (inactive) | 102% (inactive) | 95.6% (inactive) | 97.8% (inactive) | 102% (inactive) | 95.9% (inactive) | 93.2% (inactive) |  |
| CC(C)CCC[C@@H](C)[C@H]1CC[C@H]2[C@@H](Nc3ccc(O)cc3)CCC[C@]12C | 96.5% (inactive) | 105% (inactive) | 133% (inactive) | 109% (inactive) | 70.6% (inactive) | 80.2% (inactive) | 98.5% (inactive) | 17.5% (inactive) | 42.2% (inactive) | 102% (inactive) | 70.8% (inactive) | 89.5% (inactive) | 75.8% (inactive) | 111% (inactive) | 91.8% (inactive) | 33.5% (inactive) | 97.9% (inactive) | 76.5% (inactive) | 34.7% (inactive) |  |
| Cc1c(O)cc(-c2cnc(N/N=C\c3ccc(Cl)cc3)s2)c(O)c1C | 100% (inactive) | 72.2% (inactive) | 107% (inactive) | 95.4% (inactive) | 81.3% (inactive) | 92.4% (inactive) | 99.9% (inactive) | 78.8% (inactive) | 91.2% (inactive) | 96.2% (inactive) | 85% (inactive) | 101% (inactive) | 94.2% (inactive) | 97% (inactive) | 89.9% (inactive) | 66.4% (inactive) | 79.8% (inactive) | 81.6% (inactive) | 62.2% (inactive) |  |
| CCN1CCN(c2nc(C)cc(NCc3cc(Nc4ccnc5cc(Cl)ccc45)ccc3F)n2)CC1 | 38% (inactive) | -38.3% (active) | -69% (active) | -31.1% (active) | -10.8% (active) | 16.6% (inactive) | -55% (active) | -81% (active) | -57.7% (active) | -83.7% (active) | -24.2% (active) | -12.6% (active) | -34.7% (active) | 34.7% (inactive) | -27.2% (active) | 19.5% (inactive) | -96.4% (active) | -49.8% (active) | -81.5% (active) |  |
| COC(=O)CCC1=C(C)C2=NC1=CC1=NC(=CC3=NC(=Cc4[nH]c(/c(=C(/C)O)c4C)=C2)C(C(C)=O)=C3C)C(C)=C1CCC(=O)OC | 110% (inactive) | 112% (inactive) | 96% (inactive) | 103% (inactive) | 112% (inactive) | 98.9% (inactive) | 104% (inactive) | 97.7% (inactive) | 90.3% (inactive) | 108% (inactive) | 99.8% (inactive) | 107% (inactive) | 90.6% (inactive) | 97.3% (inactive) | 98.9% (inactive) | 83.7% (inactive) | 103% (inactive) | 97.2% (inactive) | 96% (inactive) |  |
| O=C(Nc1ccccc1Cl)Oc1ccc(-c2ccccc2)cc1 | 120% (inactive) | 110% (inactive) | 122% (inactive) | 107% (inactive) | 109% (inactive) | 119% (inactive) | 114% (inactive) | 95.1% (inactive) | 111% (inactive) | 107% (inactive) | 104% (inactive) | 103% (inactive) | 84.2% (inactive) | 98.4% (inactive) | 112% (inactive) | 99.8% (inactive) | 99.9% (inactive) | 89% (inactive) | 106% (inactive) |  |
| N#CC1=C(/N=C/c2ccccc2)Oc2c(ccc3ccccc23)C1c1ccccc1 (stereo unspecified) | 17.6% (inactive) | 12.2% (inactive) | 49.2% (inactive) | 19% (inactive) | 18% (inactive) | 30.8% (inactive) | 3.77% (active) | 1.25% (active) | 53.6% (inactive) | 4.85% (active) | 16.6% (inactive) | 4.48% (active) | 10.1% (inactive) | 24.4% (inactive) | 16.9% (inactive) | 8.32% (active) | -3.14% (active) | 15.7% (inactive) | 23.9% (inactive) |  |
| Cc1cc(N2CCCC2)nc(NCc2cc(Nc3ccnc4cc(Cl)ccc34)ccc2F)n1 | -65.9% (active) | -31.9% (active) | -66.9% (active) | -69.8% (active) | -64.9% (active) | -56.2% (active) | -87.5% (active) | -70.4% (active) | -64% (active) | -80.3% (active) | -74.3% (active) | -41.6% (active) | -90.7% (active) | 1.18% (active) | -89.7% (active) | -38.8% (active) | -98.6% (active) | -77.8% (active) | -92.9% (active) |  |
| CCCCCCCCCCCCCCCCCC1=NCCN1CCOC1=C(Cl)C(=O)c2ccccc2C1=O | 109% (inactive) | 21.7% (inactive) | 67.1% (inactive) | 55.9% (inactive) | 102% (inactive) | 91.2% (inactive) | 108% (inactive) | 104% (inactive) | 72.3% (inactive) | 83.1% (inactive) | 55.4% (inactive) | 65% (inactive) | 87.4% (inactive) | 81.4% (inactive) | 66.4% (inactive) | 55.3% (inactive) | 103% (inactive) | 40.6% (inactive) | 66.6% (inactive) |  |
| COc1ccc2c(c1)O/C(=C/c1ccc(OCC(=O)c3ccccc3)cc1)C2=O | 118% (inactive) | 80.7% (inactive) | 96.3% (inactive) | 84.4% (inactive) | 109% (inactive) | 117% (inactive) | 137% (inactive) | 107% (inactive) | 125% (inactive) | 99.3% (inactive) | 111% (inactive) | 110% (inactive) | 120% (inactive) | 108% (inactive) | 108% (inactive) | 96.2% (inactive) | 125% (inactive) | 96.3% (inactive) | 108% (inactive) |  |
| COc1cc(Cn2ncc3ccc(NC(=O)c4cc5ccccc5oc4=N)cc32)cc(OC)c1OC | 88.5% (inactive) | 16.3% (inactive) | 54% (inactive) | 54.4% (inactive) | 73.3% (inactive) | 85.8% (inactive) | 63.6% (inactive) | 29.5% (inactive) | 98.8% (inactive) | 29.5% (inactive) | 27.2% (inactive) | 15.8% (inactive) | 90.9% (inactive) | 70.9% (inactive) | 62.9% (inactive) | 47.1% (inactive) | 61.6% (inactive) | 55.2% (inactive) | 63.6% (inactive) |  |
| CCCCCCCCCOc1c(OC)cc(C2CC(=O)Nc3c2c(C)nn3-c2nc3ccccc3[nH]2)cc1OC (stereo unspecified) | 1.94% (active) | 9.07% (active) | -58.3% (active) | -75% (active) | -83.4% (active) | -58.8% (active) | -59.1% (active) | -86.3% (active) | 15.5% (inactive) | -25.5% (active) | -30.8% (active) | -37.9% (active) | -48.8% (active) | -4% (active) | -51.6% (active) | -3.05% (active) | -99.4% (active) | -62.4% (active) | -95.8% (active) | -47.4% (active) |
| COc1ccc(-c2nc3c(N)c(CO)c(C)nc3o2)cc1 | 102% (inactive) | 91.5% (inactive) | 96.7% (inactive) | 111% (inactive) | 96% (inactive) | 94.9% (inactive) | 99.1% (inactive) | 93.9% (inactive) | 101% (inactive) | 106% (inactive) | 102% (inactive) | 97.7% (inactive) | 98.9% (inactive) | 111% (inactive) | 96.5% (inactive) | 103% (inactive) | 95.3% (inactive) | 97.7% (inactive) | 93.5% (inactive) |  |
| CCN1C(=O)N(CC)C2C1NN=c1s/c(=C\c3cccs3)c(=O)n12 (stereo unspecified) | 10.4% (inactive) | 14.5% (inactive) | 49.1% (inactive) | 7.14% (active) | 11.5% (inactive) | 59.3% (inactive) | 19.3% (inactive) | -3.34% (active) | 74.4% (inactive) | 8.36% (active) | 16.5% (inactive) | 60.2% (inactive) | 16.6% (inactive) | 37% (inactive) | 19.8% (inactive) | 21.9% (inactive) | -4.97% (active) | 38% (inactive) | 23.1% (inactive) |  |
